Assay outcomes deposited in PubChem by National Center for Advancing Translational Sciences (NCATS).
KinaseGlo FLuc: counter-screen: inhibitors of Kinase-Glo firefly luciferase | Kinase-Glo luciferase, ATP luminescence, 8 min | actives 0.28% (n = 200,000) | Q27757 | AID 1379 | Potency, µM (series often up to 38.3 µM), for inactives: top-dose activity change, negative = inhibition, hits mostly inhibitors; also: % is scaled to controls: 0 for no effect and ±100 for the full control effect; nearly all actives have a fitted effect of over 60% in size
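Luminescence was the read-out, taken after 8-minute incubation at ambient temperature. Luciferase turned over luciferin with 10 uM ATP in imidazole pH 7.2 buffer containing KCl, MgCl2, Tween 20 and BSA.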
SMN2 splice up: enhancers of SMN2 splice variant expression | HEK293 SMN2-luciferase splicing reporter, luminescence, 30-36 h | Potency, µM (titrated, usually from 46.1 µM), for inactives: top-dose activity change, positive = activation, usual class: activators | actives 2.8% (n = 210,000); also: % of control where 0% means no effect; nearly all actives have a fitted effect of over 55% in size
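HEK293 cells carry an SMN2 minigene-luciferase reporter in which exon 7 inclusion puts luciferase in frame. Cells were seeded at 2000 cells/well, attached for 10-12 hours, then exposed to compounds for 30-36 hours at 37C before ONE-Glo luminescence.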
NPC1 promoter act: activates the NPC1 promoter; Huh7 NPC1 promoter luciferase reporter, 24 h; Potency, µM (doses to about 9.22 µM), inactives show at the highest dose activation, hits mostly activators; actives 2.4% (n = 320,000); also: % of control where 0% means no effect; nearly all actives have a fitted effect of over 60% in size
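Luciferase expression driven by the NPC1 promoter was measured in stably transfected Huh7 cells after a 24 h compound incubation, using a luciferase reagent and a luminescence read.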
FLuc modulator: inhibits or activates purified firefly luciferase, miR-21 counter-screen; purified FLuc, Km substrates, luminescence inhibition; Potency, µM (titrated, usually from 57.5 µM), for the others: at the top dose activity change, negative = inhibition, usual class: inhibitors; actives 6.9% (n = 360,000); P08659;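 also: plate controls were vehicle for no effect and reference inhibitor for full effect; nearly all actives have a fitted effect of over 55% in size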
Target sequence (P08659 whole entry, looked up): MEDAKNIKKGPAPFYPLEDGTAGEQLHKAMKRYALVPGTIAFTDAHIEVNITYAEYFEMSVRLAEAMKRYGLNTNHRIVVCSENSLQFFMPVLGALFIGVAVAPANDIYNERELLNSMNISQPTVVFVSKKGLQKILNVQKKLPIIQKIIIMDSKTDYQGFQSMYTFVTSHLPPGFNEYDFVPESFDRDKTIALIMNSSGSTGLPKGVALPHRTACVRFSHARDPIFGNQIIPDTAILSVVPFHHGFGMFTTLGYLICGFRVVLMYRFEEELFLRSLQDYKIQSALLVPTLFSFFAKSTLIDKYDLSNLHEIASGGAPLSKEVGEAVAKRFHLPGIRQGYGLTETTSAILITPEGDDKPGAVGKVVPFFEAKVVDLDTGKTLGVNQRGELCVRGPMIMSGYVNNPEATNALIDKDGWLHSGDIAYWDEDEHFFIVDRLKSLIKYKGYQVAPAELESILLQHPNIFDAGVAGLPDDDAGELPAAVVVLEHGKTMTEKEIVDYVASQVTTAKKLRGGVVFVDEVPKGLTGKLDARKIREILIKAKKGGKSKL
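Biochemical qHTS of compounds, final roughly 60 µM downward over six points, against 10 nM purified firefly luciferase using Km concentrations of substrates (10 uM D-luciferin, 10 uM ATP) in Tris acetate pH 7.5 buffer; luminescence output.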
Rab9 prom act: Rab9 promoter activation; Huh7 Rab9 promoter-luciferase reporter, luminescence, 24 h; Potency, µM (doses to about 9.22 µM), inactives show at the top dose activation, negative = inhibition, most hits filed as activators; actives 2.8% (n = 320,000); AID 485297; also: % of control where 0% means no effect; nearly all actives have a fitted effect of over 60% in size
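Huh7 cells stably carrying Rab9 promoter–luciferase reporter, plated 1500 cells/well, compound added after 2 h and incubated 24 h at 37 °C; luciferase luminescence then read after 10 min with detection reagent.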
ELG1 genotox: induces genotoxicity in HEK293T cells with luciferase-tagged ELG1; HEK293T ELG1-luciferase reporter, luminescence, 16 h; Potency, µM (doses to about 46 µM), inactives show at the highest dose activity change, positive = activation, hits mostly activators; actives 1.3% (n = 330,000); also: % of control where 0% means no effect; nearly all actives have a fitted effect of over 60% in size
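16 hr compound incubation (37 °C, 5% CO2) of HEK293T cells carrying luciferase-tagged ELG1; luciferase then measured by ONE-Glo luminescence after 30 min at RT.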
* marks the source's active call; other numbers are inactive results; ? = inconclusive; · = no result shown; ! = a repeat was not active; [ ] = dose if it differs, or a comment. Most compounds without a hit are left out; they make up all but 7.4% or so of the library. Calls follow the shape of the dose curve; as a rule, active = well fitted curve in the direction sought with a large enough effect; inconclusive = small, poorly fitted or top-dose-only effect, or another doubt; inactive = no such curve, though single readings can be large; an effect the other way counts as inactive or inconclusive. Potency is read from the fitted curve at half-maximal effect.

SMILES	KinaseGlo FLuc	SMN2 splice up	NPC1 promoter act	FLuc modulator	Rab9 prom act	ELG1 genotox
COc1ccc(/C=C/C(=O)c2ccc(O)cc2O)cc1	-10%	-5%	·	·	·	·
CC(=O)c1ccc(S(=O)(=O)Nc2cccc(-c3ccc(N4CCCCCC4)nn3)c2)cc1	·	·	·	4.8µM*	·	·
CCCS(=O)(=O)NCc1cn2c(C)csc2n1	1%	11µM*	?	?	?	12µM*
Cc1ccc(C2=Nc3ccccc3N=C(C(Cl)Cl)C2)cc1	?	-67%	3.2µM*	9.5µM*	3.2µM*	?
CC(=O)c1ccc(N=Nc2c(C)[nH]n(-c3ccccc3)c2=O)cc1	·	·	16%	-15%	13%	-2%
O=C(N/N=C/c1cc([N+](=O)[O-])ccc1O)c1cc(-c2ccccc2)nc2ccccc12	0%	-72%	-15%	?	-15%	2%
COc1ccc(C2C(C(=O)c3cccs3)=C(O)C(=O)N2Cc2cccnc2)cc1OC (stereo not drawn)	-9%	·	?	19µM*	?	?
CC(C)CN=c1cc(-c2ccccc2)oc2ccc(Cl)cc12	1%	17%	16%	?	20%	4%
Cc1cccc(-c2nsc(SCC(=O)NCc3ccco3)n2)c1	-6%	-4%	13%	?	-2%	0%
CCc1cc2c(cc3c(=O)n(CC(=O)NCCc4ccc(OC)cc4OC)nc(CC)n32)s1	·	1%	·	-1%	·	·
O=C(Nc1nnc(COc2ccccc2)s1)c1ccco1	-1%	19%	-2%	-13%	-5%	5%
O=C(Nc1nc(-c2ccccc2)ns1)c1cccs1	2%	13µM*	?	15µM*	?	3%
CC1CC(C)(C)NC(=S)N1CC(=O)NCc1ccc2c(c1)OCO2 (stereo not drawn)	0%	-6%	-3%	-2%	-7%	-1%
COc1ccc(NC(=O)CCCNC(=O)Cn2cnc3sc4c(c3c2=O)CCCC4)c(OC)c1	·	·	-5%	-1%	-8%	-1%
O=C(N/N=C/c1cccnc1)C(O)(c1ccccc1)c1ccccc1	1%	-18%	-2%	0%	-1%	0%
N/C(=N\N=C\c1ccc(O)c(O)c1)c1nonc1N	·	·	?	15µM*	?	?
Cc1ccc(C(=O)/C=C/Nc2ccccc2C(N)=O)cc1	11µM*	0.71µM*	0.63µM*	0.13µM*	0.32µM*	6.5µM*
CC(C)Cc1cc(C(=O)NCc2ccco2)no1	·	·	?	17µM*	4µM*	?
CCc1cccc(NC(=O)CCCn2nc(C)c3c(C)n(-c4ccccc4)nc3c2=O)c1	·	·	-6%	-2%	-5%	-7%
Cc1cc(Cl)ccc1OCCCC(=O)OCC(N)=O	0%	17%	-7%	27µM*	-12%	1%
Nc1ccc(Cc2nc3c(ccc4ccccc43)[nH]2)cc1	0%	11%	4µM*	13µM*	4µM*	?
CCc1cccc(NC(=O)CCc2c(C)nn(-c3ccc(N4CCOCC4)nn3)c2C)c1	·	·	13%	17µM*	8%	3%
Cc1ccc(C(=O)N2CCOCC2)c(F)c1F	0%	14%	13%	-3%	13%	0%
Cc1ccnc(NC(=O)c2sc3cc(Cl)ccc3c2Cl)c1	3%	6.3µM*	0.13µM*	0.6µM*	0.63µM*	2.9µM*
CC(=O)Nc1ncc(N=Nc2cccc(C(F)(F)F)c2)s1	·	·	2%	0%	19%	13%
SMILES	KinaseGlo FLuc	SMN2 splice up	NPC1 promoter act	FLuc modulator	Rab9 prom act	ELG1 genotox
COc1ccccc1NC(=O)CSc1nnc(NC(=O)C2CC2)s1	·	·	-2%	?	2%	3%
O=C(O)CCC(=O)N1N=C(c2ccccc2)CC1c1ccc2nccnc2c1 (stereo not drawn)	-1%	4%	-1%	-2%	2%	3%
COc1ccc(NC(=O)C2CCCN(c3ncccn3)C2)cc1 (stereo not drawn)	·	·	?	17µM*	2.8µM*	?
COc1cc(C(=O)NCC(c2ccc(N(C)C)cc2)N2CCc3ccccc32)cc(OC)c1OC (stereo not drawn)	·	·	·	-8%	·	·
Cc1ccc(C(=O)N2CCN(C(=O)c3ccco3)CC2)cc1NC(=O)c1ccco1	0%	0%	-2%	-2%	2%	-3%
Cc1ccc(-n2cnc3cc(NCc4cccs4)ccc32)cc1	-2%	-22%	?	11µM*	?	9.2µM*
O=C(O)c1ccc2c(c1)C(=O)N(CCc1c[nH]c3ccccc13)C2=O	·	·	2.5µM*	17µM*	3.2µM*	?
C/C(=N\NC(=O)CSc1nc(C)[nH]c1[N+](=O)[O-])c1ccc(F)cc1	·	·	24%	15µM*	?	-6%
COc1ccc(-n2nc([N+](=O)[O-])c(=NCCC3=CCCCC3)n2O)cc1	1%	?	?	?	3.5µM*	?
O=S(=O)(c1cccc(-c2nc3n(n2)Cc2ccccc2-3)c1)N1CCCC1	-8%	-4%	9%	15µM*	20%	0%
CN(C)C(=O)CSc1nnc2sc3ccccc3n12	0%	17%	2%	-19%	6%	6%
O=C(CNC(=O)c1ccc2c(c1)OCCO2)N/N=C/c1cccc(Br)c1	2%	-64%	-4%	?	-2%	-12%
CC1CCc2c(sc(NC(=O)c3cccs3)c2C(=O)O)C1 (stereo not drawn)	·	·	19%	6.7µM*	26%[1.84 µM]	-5%
COC(=O)c1ccc(Cn2nc(-c3ccc(C)cc3)ccc2=O)cc1	·	4%	-4%	-5%	-2%[1.84 µM]	0%
O=C(Nc1cccc(Cl)c1Cl)c1cc2nc(-c3ccc4c(c3)OCO4)cc(C(F)(F)F)n2n1	·	8%	·	4%	·	·
O=C(COC(=O)COc1ccccc1Cc1ccccc1)Nc1cccnc1Cl	-1%	5.6µM*	-4%	-1%	0%	5%
COc1ccc(C(=O)NNC2=CC(=O)CC(C)(C)C2)cc1	-3%	-7%[1.84 µM]	-11%	2%	-1%	3%
Cc1cccc(C(=O)C2CCN(S(=O)(=O)c3cccc(C(=O)O)c3)CC2)c1	·	·	7%	6%	5%	3%
COc1cc(/C=N/NC(=O)Nc2cccc3nsnc23)cc(OC)c1OC	1%	0%	1%	-17%	7%	0%
COc1ccc(Cn2c(-c3ccco3)nc3oc4cc(OC)ccc4c(=O)c3c2=O)cc1	-9%	4%	3.2µM*	?	4µM*	?
O=C(Nc1cccc(Cl)c1)c1cnc[nH]1	·	11µM*	4µM*	-23%	4.5µM*	?
CC1C/C(=C/c2cccs2)C(=O)/C(=C/c2cccs2)C1 (stereo not drawn)	1%	-16%	-1%	?	8%	0%
CCC(=O)N1CCc2cc(Br)cc(S(=O)(=O)NCc3ccccc3OC)c21	·	·	-3%	-2%	0%	-7%
Cc1noc(C)c1S(=O)(=O)Nc1ccc(C(=O)N2CCC(C)CC2)cc1	0%	-15%	-5%	-3%	2%	0%
Cc1ccc(NC(=O)n2ncc3c(C)cccc32)c(C)c1	·	·	0.4µM*	2.4µM*!	0.32µM*	?
COC(=O)c1c(NC(=O)C2CC2)sc(C(=O)Nc2ccccc2)c1C	-2%	1.1µM*	?	?	?	11%
Cc1ccc(OC(=O)COc2ccccc2C)c(-n2nc3ccccc3n2)c1	-11%	11µM*	?	4.8µM*	?	?
